From PubChem BioAssay (Tox21) come the findings set out here.

A short description of experiment [1]: qHTS assay to identify aromatase inhibitors - cell viability counter screen (AID 743084;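 further: cells stimulated with testosterone during compound exposure; nearly all actives have a fitted effect of over 55% in size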). (In general: Quantitative high-throughput screening tests each substance at several concentrations.)
The target of experiment [2] is Aryl hydrocarbon receptor (Homo sapiens) (UniProt P35869). Description: qHTS assay to identify small molecule that activate the aryl hydrocarbon receptor (AhR) signaling pathway (AID 743085).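 Further: HG2L7.5c1 human HepG2 liver cells with stably integrated DRE-driven firefly reporter; series mostly up to about 70 µM; nearly all actives have a fitted effect of over 15% in size.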 In outline: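 Compounds were tested in HepG2 hepatocellular carcinoma cells harbouring a stably integrated luciferase gene under control of 20 DREs. Increased reporter signal after 24 h treatment at 37C was taken as AhR activation.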
Chain of Aryl hydrocarbon receptor (Homo sapiens) (P35869 whole entry, looked up): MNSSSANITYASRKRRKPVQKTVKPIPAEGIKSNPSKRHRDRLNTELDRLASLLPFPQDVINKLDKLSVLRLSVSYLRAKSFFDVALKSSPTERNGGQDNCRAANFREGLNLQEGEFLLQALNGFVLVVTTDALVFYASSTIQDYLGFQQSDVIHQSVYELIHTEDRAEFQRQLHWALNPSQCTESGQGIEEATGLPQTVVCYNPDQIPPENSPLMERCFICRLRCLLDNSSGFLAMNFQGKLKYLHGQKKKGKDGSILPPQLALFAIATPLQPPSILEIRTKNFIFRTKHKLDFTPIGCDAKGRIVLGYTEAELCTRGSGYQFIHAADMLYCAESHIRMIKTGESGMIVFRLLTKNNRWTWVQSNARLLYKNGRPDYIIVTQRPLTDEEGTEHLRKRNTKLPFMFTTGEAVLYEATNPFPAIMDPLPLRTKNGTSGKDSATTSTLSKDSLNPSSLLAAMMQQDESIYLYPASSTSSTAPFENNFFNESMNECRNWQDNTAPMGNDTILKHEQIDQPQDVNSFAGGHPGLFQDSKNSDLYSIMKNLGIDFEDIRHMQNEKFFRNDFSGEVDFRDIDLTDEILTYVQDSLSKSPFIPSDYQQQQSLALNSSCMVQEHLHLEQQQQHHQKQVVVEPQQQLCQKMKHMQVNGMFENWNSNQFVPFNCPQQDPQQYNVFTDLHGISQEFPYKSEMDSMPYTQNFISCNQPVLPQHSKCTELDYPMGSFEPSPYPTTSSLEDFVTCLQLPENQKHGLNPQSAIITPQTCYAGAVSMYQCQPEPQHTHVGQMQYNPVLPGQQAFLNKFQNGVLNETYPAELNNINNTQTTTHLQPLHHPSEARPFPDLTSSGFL

Experiment [3] is described as follows: qHTS assay to identify small molecule that activate the aryl hydrocarbon receptor (AhR) signaling pathway - cell viability counter screen (AID 743086).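 Further: HepG2 liver cells carrying the AhR DRE luciferase reporter; series mostly up to about 70 µM; nearly all actives have a fitted effect of over 45% in size.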 In outline: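 HepG2-AhR-luc (HG2L7.5c1) cells, 4000/well, treated 24 h at 37 C with compound; viability measured as CellTiter-Fluor fluorescence after 30 min in the same wells as the luciferase read.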
In experiment [4] the target is Peroxisome proliferator-activated receptor gamma (Homo sapiens) (UniProt P37231). Briefly: qHTS assay to identify small molecule agonists of the peroxisome proliferator-activated receptor gamma (PPARg) signaling pathway (AID 743094; active means well fitted activation curve with a large enough effect in the signal ratio in the repeat runs, not every such curve was filed as active; the % refers to the signal ratio). In outline:
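HEK293H PPARg-bla cells, 5 h settle at 37C/5% CO2; compound (DMSO) 17 h, 37C; B/G FRET substrate 1 h RT; fluorescence intensity read-out. qHTS format.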

For experiment [5] the target is unchanged. Briefly: qHTS assay to identify small molecule antagonists of the peroxisome proliferator-activated receptor gamma (PPARg) signaling pathway (AID 743191; calls by dose curve; further: series mostly up to about 63 µM; nearly all actives have a fitted effect of over 30% in size). In a few lines: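 GeneBLAzer PPARg UAS-bla HEK293H cells, 5 h post-plating, exposed to compounds 17 h at 37C. LiveBLAzer B/G FRET substrate added for 1 h at room temperature; beta-lactamase reporter read by fluorescence intensity.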

The nature of experiment [6]: qHTS assay to identify small molecule antagonists of the peroxisome proliferator-activated receptor gamma (PPARg) signaling pathway - cell viability counter screen (AID 743194). Further: nearly all actives have a fitted effect of over 55% in size. In outline:
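Cytotoxicity counter screen in PPARg-bla HEK293H cells, same wells as reporter assay. Compounds plus 50 nM rosiglitazone (final) for 17 h at 37 C, then viability read by CellTiter-Glo luminescence.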

Experiment [7] in a line: qHTS assay for small molecule agonists of the antioxidant response element (ARE) signaling pathway (AID 743202; active means well fitted activation curve with a large enough effect in the signal ratio in the repeat runs, not every such curve was filed as active; the % refers to the signal ratio). In a few lines:
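HepG2 ARE-bla reporter line, 2,000 cells/well; 5 h preincubation 37 C/5% CO2; compound (DMSO) 16 h 37 C; B/G FRET substrate 2 h RT; fluorescence intensity.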

Experiment [8] is described as follows: qHTS assay for small molecule agonists of the antioxidant response element (ARE) signaling pathway - cell viability counter screen (AID 743203; calls by dose curve; further: nearly all actives have a fitted effect of over 55% in size). In outline: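 Luminescence read-out (CellTiter-Glo, 30 min at room temperature) measured cell viability in the same wells as the ARE beta-lactamase reporter. HepG2 ARE-bla cells were treated with compounds for 16 hrs at 37C/5% CO2.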

Experiment [9] in a line: qHTS assay for small molecule activators of the heat shock response signaling pathway - cell viability counter screen (AID 743209). Further: nearly all actives have a fitted effect of over 50% in size. In a few lines: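 HSE-bla HeLa; 1500 cells/well; overnight 37 C, 5% CO2; compound 5 h 37 C; LiveBLAzer B/G substrate 2.5 h RT; CellTiter-Glo 30 min RT; luminescence.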
A short description of experiment [10]: qHTS assay to identify small molecule agonists of the peroxisome proliferator-activated receptor delta (PPARd) signaling pathway - cell viability counter screen (AID 743211). Further: nearly all actives have a fitted effect of over 55% in size. In outline: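 Counter screen for cytotoxicity run in parallel with the PPARd reporter screen. Beta-lactamase reporter HEK293H cells exposed to compounds 17 h; ATP-based CellTiter-Glo luminescence quantified viability.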

Experiment [11] addresses Peroxisome proliferator-activated receptor delta (Homo sapiens) (UniProt Q03181). Description: qHTS assay to identify small molecule agonists of the peroxisome proliferator-activated receptor delta (PPARd) signaling pathway (AID 743212; calls by dose curve; further: potency means the concentration at half of the fitted maximal effect). In outline:
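Read-out: beta-lactamase FRET fluorescence after 2 h room-temperature incubation with LiveBLAzer B/G substrate. Cells were HEK293H carrying a UAS-bla reporter for PPARd, treated at 37 C with DMSO-dissolved compounds.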

Experiment [12] is described as follows: qHTS assay to identify small molecule antagonists of the peroxisome proliferator-activated receptor delta (PPARd) signaling pathway - cell viability counter screen (AID 743213). Further: nearly all actives have a fitted effect of over 50% in size. In outline:
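Viability counter-screen, qHTS format: PPARd-bla HEK293H, L165041 300 nM final, 17 h compound exposure at 37 C, CellTiter-Glo luminescence after 30 min RT.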

Experiment [13] in a line: qHTS assay to identify small molecule agonists of the farnesoid-X-receptor (FXR) signaling pathway - cell viability counter screen (AID 743218). Further: nearly all actives have a fitted effect of over 45% in size. In a few lines:
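Luminescence from CellTiter-Glo, read after 30 min at RT, reports viability of GeneBLAzer FXR-UAS-bla HEK 293T cells treated 16 h with compounds in the wells used for the beta-lactamase reporter.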

Experiment [14] deals with Vitamin D3 receptor (Homo sapiens) (UniProt P11473). Briefly: qHTS assay to identify small molecule agonists of the vitamin D receptor (VDR) signaling pathway (AID 743222; calls by dose curve). In a few lines:
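Beta-lactamase reporter readout (LiveBLAzer B/G FRET, 2 h RT) in VDR-bla cells after 16 h compound treatment at 37C, 5% CO2; cells pre-incubated 4 h before pin transfer of DMSO solutions.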

Experiment [15] is described as follows: qHTS assay for small molecule activators of the heat shock response signaling pathway (AID 743210; active means well fitted activation curve with a large enough effect in the signal ratio in the repeat runs, with a control signal flat, not every such curve was filed as active; the % refers to the signal ratio; further: series mostly up to about 63 µM). In a few lines: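 Beta-lactamase reporter read-out: FRET substrate fluorescence after 2.5 h at RT, following 5 h compound treatment at 37 C of HeLa cells carrying HSE-driven bla reporter; quantitative HTS format.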
Experiment [16] deals with Peroxisome proliferator-activated receptor delta (Homo sapiens) (UniProt Q03181). Briefly: qHTS assay to identify small molecule antagonists of the peroxisome proliferator-activated receptor delta (PPARd) signaling pathway (AID 743215; active means well fitted inhibition curve with a large enough effect in the signal ratio in the repeat runs, not every such curve was filed as active; the % refers to the signal ratio;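 further: cells stimulated with agonist L165041 at 300 nM final during compound exposure; series mostly up to about 62 µM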). In outline:
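HEK293H GeneBLAzer PPARd UAS-bla reporter cells; cpd + L165041 300 nM final, 17 h 37 C; LiveBLAzer B/G FRET substrate 2 h RT; fluorescence intensity read-out. Antagonist mode.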

In experiment [17] the target is Vitamin D3 receptor (Homo sapiens) (UniProt P11473). Description: qHTS assay to identify small molecule antagonists of the vitamin D receptor (VDR) signaling pathway (AID 743223; active means well fitted inhibition curve with a large enough effect in the signal ratio in the repeat runs, not every such curve was filed as active; the % refers to the signal ratio). In outline:
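Cells carrying a VDR-driven beta-lactamase reporter (VDR-bla) were co-treated with compound and 3 nM final 1alpha,25-dihydroxyvitamin D3 for 16 h at 37C; reporter activity was measured as FRET substrate fluorescence after 2 h at room temperature.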

Experiment [18] is described as follows: qHTS assay to identify small molecule antagonists of the farnesoid-X-receptor (FXR) signaling pathway - cell viability counter screen (AID 743221; active means well fitted cell-killing curve with a large enough effect in the repeat runs, not every such curve was filed as active; further: nearly all actives have a fitted effect of over 50% in size). In a few lines:
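Multiplexed counter screen: viability of FXR-bla HEK 293T cells under agonist stimulation by chenodeoxycholic acid (50 uM, final) and test compound for 16 h at 37 C, measured by CellTiter-Glo luminescence in the reporter wells.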

Experiment [19] deals with Bile acid receptor (Homo sapiens) (UniProt Q96RI1). Briefly: qHTS assay to identify small molecule antagonists of the farnesoid-X-receptor (FXR) signaling pathway (AID 743217; active means well fitted inhibition curve with a large enough effect in the signal ratio in the repeat runs, not every such curve was filed as active; the % refers to the signal ratio). In outline: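 Read-out: beta-lactamase FRET fluorescence (LiveBLAzer B/G substrate, 2 h, room temperature) in GeneBLAzer FXR-UAS-bla HEK 293T cells. Compounds were co-dosed with 50 uM chenodeoxycholic acid (final) and incubated 16 h at 37 °C.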
Chain of Bile acid receptor (Homo sapiens) (Q96RI1 whole entry, looked up): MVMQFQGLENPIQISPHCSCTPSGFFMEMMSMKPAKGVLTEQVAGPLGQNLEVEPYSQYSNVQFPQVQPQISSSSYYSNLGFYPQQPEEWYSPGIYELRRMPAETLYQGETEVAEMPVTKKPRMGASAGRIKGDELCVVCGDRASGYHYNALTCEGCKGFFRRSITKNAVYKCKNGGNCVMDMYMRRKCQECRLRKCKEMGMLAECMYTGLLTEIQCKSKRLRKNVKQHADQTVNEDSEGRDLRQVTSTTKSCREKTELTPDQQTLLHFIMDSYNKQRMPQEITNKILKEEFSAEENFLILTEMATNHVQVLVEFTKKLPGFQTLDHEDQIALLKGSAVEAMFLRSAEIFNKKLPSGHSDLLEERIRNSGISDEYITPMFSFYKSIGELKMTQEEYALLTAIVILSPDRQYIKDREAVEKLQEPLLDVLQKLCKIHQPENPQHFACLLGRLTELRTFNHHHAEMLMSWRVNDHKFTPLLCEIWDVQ

For experiment [20] the target is unchanged. Briefly: qHTS assay to identify small molecule agonists of the farnesoid-X-receptor (FXR) signaling pathway (AID 743220; active means well fitted activation curve with a large enough effect in the signal ratio in the repeat runs, not every such curve was filed as active; the % refers to the signal ratio). In a few lines:
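FXR-UAS-bla HEK 293T cells carrying a UAS-driven beta-lactamase reporter were plated for 5 h at 37C/5% CO2, then exposed to DMSO-dissolved Tox21 10K compounds for 16 h at 37C. A LiveBLAzer B/G FRET substrate was loaded for 2 h at room temperature before fluorescence reading.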

Inconclusive results are not listed. The source made the active and inactive calls. Unless noted, the call rests on the fitted dose curve; in most records, active means well fitted curve in the direction sought with a large enough effect in the repeat runs; inconclusive means weak or mixed curves; inactive means no such curve, though single readings can be large; an effect the other way counts as inactive or inconclusive.

Chain of Peroxisome proliferator-activated receptor delta (Homo sapiens) (Q03181 whole entry, looked up): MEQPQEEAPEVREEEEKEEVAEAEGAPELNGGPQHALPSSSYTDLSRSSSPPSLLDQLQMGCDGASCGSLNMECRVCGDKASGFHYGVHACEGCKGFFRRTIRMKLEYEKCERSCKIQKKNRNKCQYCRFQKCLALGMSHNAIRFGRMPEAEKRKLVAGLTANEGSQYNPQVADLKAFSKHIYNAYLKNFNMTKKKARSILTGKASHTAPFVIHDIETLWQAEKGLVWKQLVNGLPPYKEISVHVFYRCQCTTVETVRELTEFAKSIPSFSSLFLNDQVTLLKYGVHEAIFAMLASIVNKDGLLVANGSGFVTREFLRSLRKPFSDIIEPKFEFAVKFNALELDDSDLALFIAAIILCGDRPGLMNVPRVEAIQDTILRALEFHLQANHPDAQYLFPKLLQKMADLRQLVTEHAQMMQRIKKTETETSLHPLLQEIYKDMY
Chain of Peroxisome proliferator-activated receptor gamma (Homo sapiens) (P37231 whole entry, looked up): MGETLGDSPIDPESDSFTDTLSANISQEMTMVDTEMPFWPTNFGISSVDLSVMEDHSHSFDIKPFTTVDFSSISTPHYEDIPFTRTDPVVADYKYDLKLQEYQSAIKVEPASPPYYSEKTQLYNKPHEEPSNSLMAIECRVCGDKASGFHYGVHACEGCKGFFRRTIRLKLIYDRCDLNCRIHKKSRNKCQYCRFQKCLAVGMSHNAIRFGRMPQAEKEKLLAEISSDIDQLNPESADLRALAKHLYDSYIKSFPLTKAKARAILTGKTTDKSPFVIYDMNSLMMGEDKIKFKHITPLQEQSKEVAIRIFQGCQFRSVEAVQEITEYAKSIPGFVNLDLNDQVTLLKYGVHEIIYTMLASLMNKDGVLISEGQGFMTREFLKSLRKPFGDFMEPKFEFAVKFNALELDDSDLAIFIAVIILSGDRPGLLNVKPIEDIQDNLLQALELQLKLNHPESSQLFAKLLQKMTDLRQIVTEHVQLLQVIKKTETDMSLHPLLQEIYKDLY
Chain of Vitamin D3 receptor (Homo sapiens) (P11473 whole entry, looked up): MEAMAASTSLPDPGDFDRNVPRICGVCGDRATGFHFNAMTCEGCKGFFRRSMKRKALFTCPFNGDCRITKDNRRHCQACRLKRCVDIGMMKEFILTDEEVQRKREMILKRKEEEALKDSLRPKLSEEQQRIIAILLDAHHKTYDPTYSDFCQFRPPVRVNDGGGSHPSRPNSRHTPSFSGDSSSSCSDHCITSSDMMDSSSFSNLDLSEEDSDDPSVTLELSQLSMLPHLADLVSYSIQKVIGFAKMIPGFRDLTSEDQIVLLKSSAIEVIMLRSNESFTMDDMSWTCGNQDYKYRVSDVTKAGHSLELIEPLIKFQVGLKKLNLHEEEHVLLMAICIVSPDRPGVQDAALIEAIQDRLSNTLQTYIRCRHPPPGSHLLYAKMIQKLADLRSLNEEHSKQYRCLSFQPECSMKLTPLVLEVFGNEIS

Turning to `CCCCCC[C@@H](O)C/C=C\CCCCCCCC(=O)OCC(O)CO` (stereo partly specified), the Potency entry in experiment [1], in experiment [2], in experiment [3], in experiment [4], in experiment [5] and in [6] was “inactive” in each case. Further, the Potency result in [7], in experiment [8], in experiment [9], in experiment [10], in experiment [12] and in [13] was “inactive” in each case. Moreover, the Potency result in [14] is “inactive”. For the same compound, the Potency in [11] was 49 µM (active).
On to `Cc1ccc(OC(=O)c2ccccc2O)cc1`, for which the Potency entry in experiment [1], in [2], in experiment [3], in experiment [4], in experiment [5] and in experiment [6] was “inactive” in each case. Moreover, the Potency result in [7], in experiment [8], in experiment [9], in [15], in [10] and in experiment [11] was “inactive” each time. Also, the Potency result in experiment [12], in experiment [16], in experiment [13] and in experiment [17] was “inactive” in each case.
Regarding `CC1CC(C)C(=O)C1=O` (stereo unspecified), the Potency entry in experiment [1], in experiment [2], in [3], in experiment [4], in [5] and in experiment [6] was “inactive” in each case. Besides, the Potency entry in experiment [7], in experiment [8], in [15], in experiment [10], in experiment [11] and in experiment [12] was “inactive” each time. Further, the Potency result in experiment [13] and in experiment [18] was “inactive” in each case.
For the compound `C1C[C@@H]2[C@H]3CC[C@H](C3)[C@@H]2C1`, the Potency result in [1], in [2], in experiment [3], in experiment [4], in [5] and in experiment [6] was “inactive” in each case. Moreover, the Potency result in experiment [7], in experiment [8], in experiment [9], in [15], in [10] and in [12] was “inactive” throughout. In addition, the Potency entry in [16], in [13], in experiment [18], in [14] and in experiment [17] was “inactive” each time.
With `CCC(=O)C1CC(C(C)C)CC=C1C` (stereo unspecified), the Potency result in experiment [1], in experiment [2], in experiment [3], in [4], in experiment [5] and in experiment [6] was “inactive” in each case. Also, the Potency result in experiment [7], in experiment [8], in [9], in experiment [15], in experiment [10] and in experiment [11] was “inactive” in each case. Moreover, the Potency result in experiment [12] and in experiment [13] was “inactive” throughout.
In the case of `C1COC1`, the Potency result in [1], in experiment [2], in [3], in experiment [4], in [5] and in experiment [6] was “inactive” in each case. The Potency result in experiment [7], in experiment [8], in [15], in experiment [10], in [11] and in experiment [12] was “inactive” throughout. Besides, the Potency entry in experiment [16], in [19], in experiment [13], in experiment [20], in [18] and in [17] was “inactive” each time.
Consider `Cc1ccc(C(C)(C)O)cc1`, for which the Potency result in experiment [1], in experiment [2], in experiment [3], in experiment [4], in experiment [5] and in experiment [6] was “inactive” each time. Moreover, the Potency entry in experiment [7], in [8], in [9], in experiment [15], in experiment [10] and in experiment [11] was “inactive” each time. For the same compound, the Potency entry in experiment [12], in experiment [16], in experiment [13] and in [18] was “inactive” throughout.
Turning to `Cc1ccc(CO)cc1`, the Potency result in [1], in experiment [2], in experiment [3], in experiment [4], in experiment [5] and in [6] was “inactive” throughout. In addition, the Potency entry in experiment [8], in experiment [9], in experiment [15], in experiment [10], in experiment [11] and in experiment [12] was “inactive” in each case. Moreover, the Potency result in experiment [19], in [13], in experiment [20], in [18] and in experiment [17] was “inactive” each time.
